Data as given in PubChem BioAssay (NCI).
Compounds without any hit were thinned out: in the full panel of roughly 79,000, 15% have a hit. Values without a mark were called inactive. The source made the active and inactive calls. Cut-off read from the data, not from the text of the source: active = growth inhibition above about 70%; inactive = the rest.

How the values were obtained:
[1] = NCI Yeast Anticancer Drug Screen. Data for the rad50 strain (AID 155);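 note: 0% = growth of vehicle-only cultures of the same strain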; details: S. cerevisiae rad50 strain growth inhibition; at 50.0 µM; stronger effect = higher value
Procedure, shortened: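 Growth of the mutant yeast was measured after compound exposure and referenced to vehicle-treated cultures.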

[2] = NCI Yeast Anticancer Drug Screen. Data for the mec2-1 strain (AID 157); details: S. cerevisiae mec2-1 strain, at 50.0 µM, stronger effect = higher value
Procedure, shortened: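 Test agents were screened against the mec2-1 yeast strain, with defined DNA repair or cell cycle alteration. Growth was scored as inhibition against vehicle-only controls.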

[3] = NCI Yeast Anticancer Drug Screen. Data for the sgs1 mgt1 strain (AID 161);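 note: 0% = growth of cultures given vehicle only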; details: S. cerevisiae sgs1 mgt1 strain, at 50.0 µM, stronger effect = higher value
Procedure, shortened: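 Mutant yeast exposed to compound; growth scored against vehicle-only wells.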

[4] = NCI Yeast Anticancer Drug Screen. Data for the cln2 rad14 strain (AID 165);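 note: 0% = growth equal to vehicle treated cultures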; details: S. cerevisiae cln2 rad14 strain, at 50.0 µM, stronger effect = higher value
Procedure, shortened: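 Growth of compound-exposed yeast (cln2 rad14 genotype) measured and expressed as inhibition relative to vehicle.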

[5] = NCI Yeast Anticancer Drug Screen. Data for the bub3 strain (AID 167); details: S. cerevisiae bub3 mutant strain, at 50.0 µM, stronger effect = higher value
Procedure, shortened: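 Whole-cell yeast assay. The mutant strain was incubated with compounds, and growth inhibition was determined by comparison with vehicle-treated cells.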

[6] = NCI Yeast Anticancer Drug Screen. Data for the mlh1 rad18 strain (AID 175); details: S. cerevisiae mlh1 rad18 strain growth inhibition; at 50.0 µM; stronger effect = higher value
Procedure, shortened: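 In this whole-cell yeast screen, a strain with altered DNA damage repair is challenged with compound, and its growth is measured against matched vehicle-treated controls.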

Row | SMILES | growth inhibition [1] | growth inhibition [2] [%] | growth inhibition [3] | growth inhibition [4] [%] | growth inhibition [5] [%] | growth inhibition [6]
1 | CCCCCC(=O)c1ccc2[nH]c3c(C)cc([N+](=O)[O-])c(C)c3c2c1 | 3.65% | -35.6 | -34.6% | -2.8 | -17.2 | -10.3%
2 | O=S(=O)(O)c1ccc2c(N=Nc3cccc4ccccc34)c(O)c(S(=O)(=O)O)cc2c1 | -2.35% | 4.9 | -21.3% | 41.2 | -17.8 | 23.1%
3 | C=C(c1nc2ccc(Cl)cc2[nH]c1=O)C(O)c1ccc(C(O)C(=O)c2nc3ccc(Cl)cc3[nH]c2=O)cc1 (centres undefined) | 5.85% | 4.55 | -15.6% | -68.8 | -1.4 | 9.05%
4 | O=C(CCC(=O)OCC1CCCO1)OCC1CCCO1 (centres undefined) | 1.15% | 2.45 | 4.7% | 4.9 | 5.75 | -2.8%
5 | CC(C)(C)c1cc(CCCCCCCC2(CCCCCCCc3cc(C(C)(C)C)cc(C(C)(C)C)c3)OC(COCCOCCCCCC#N)C(COCCOCCCCCC#N)O2)cc(C(C)(C)C)c1 (centres undefined) | 24.6% | -6.5 | -1.5% | -18 | 0 | 9.6%
6 | c1ccc(SCCCCSc2ccccc2)cc1 | 17.1% | 5.05 | -2.55% | -38 | 14.1 | 43%
7 | Cc1ccc(S(=O)(=O)OCC2COC(C(C)C)OC2)cc1 (centres undefined) | 5.45% | -2.95 | 9.3% | 2.15 | 48 | -1.25%
8 | CC1CN=C(N(C(=O)Nc2ccc(Cl)cc2)c2cccc(Cl)c2)S1 (centres undefined) | -30.9% | -13.7 | -50.1% | -8.75 | -14.8 | -52%
9 | NNC(=S)N/N=C(\CCCC(=O)NCCc1ccccc1)CC(=O)c1ccccc1 | -3.6% | 12.8 | -21.3% | 18.1 | 8.15 | 8.8%
10 | CC(C)C12Cc3c(ccc4ccccc34)OC1(C)Oc1ccc3ccccc3c1C2 (centres undefined) | 18.6% | -17.4 | -13.5% | 20.1 | -6.8 | 7.05%
11 | CCOC(=O)/C(C#N)=C/Nc1[nH]c(=O)c(C#N)c(-c2ccc(Cl)cc2)c1SC | 10.9% | 5.8 | -9.35% | -9.2 | 2.1 | 16.8%
12 | C/C(=N\N(C)S(=O)(=O)c1ccc(C)cc1)c1ccccc1 | 10.1% | -6.9 | -5.5% | -30.1 | -10.1 | 0.65%
13 | CC(C)(CCC(=O)O)CCC(=O)O | 16.3% | 17.6 | 15.8% | -6.05 | -4 | 36%
14 | COc1ccc(C2=NN(C(C)=O)c3nc4ccccc4nc3O2)cc1 | -25.2% | -28.8 | -20% | -5.9 | -24.6 | -12.6%
15 | Cc1ccc(CO)cc1 | 13.9% | -6.7 | 21.9% | -5.6 | -2.05 | 21.7%
16 | CC1=CNNc2ccccc21 | -2.6% | 1.45 | -4.6% | 8 | -14.4 | 5.1%
17 | O=C(Nc1ccccc1)O/N=C(/c1ccccc1)c1cccnc1 | 15.2% | -5.1 | 13.2% | -3.3 | 15.2 | 6.3%
18 | CN(C)S(=O)(=O)c1cccc([N+](=O)[O-])c1 | 17.5% | 7.5 | 18.1% | 8.5 | -6.3 | 8.8%
19 | Cc1ccc(C(=O)c2sc(Nc3cccc(C(F)(F)F)c3)c(C#N)c2N)c(C)c1 | 16.8% | 3.35 | 5.9% | 11.2 | 3.05 | -12.6%
20 | CO[C@H]1CC[C@@]2(C)C(=CC[C@H]3[C@@H]4CC[C@H]([C@H](C)CCCC(C)C)[C@@]4(C)CC[C@@H]32)C1 | -4.65% | -20.4 | 18.1% | 24.7 | 17.2 | 9%

Row | SMILES | growth inhibition [1] | growth inhibition [2] [%] | growth inhibition [3] | growth inhibition [4] [%] | growth inhibition [5] [%] | growth inhibition [6]
21 | CS(=O)(=O)OC1CCCS(=O)(=O)c2ccccc21 (centres undefined) | -12.9% | -12.8 | 3.65% | -46.9 | -1 | -6.45%
22 | CCC(C)NC(=O)/C=C/c1ccccc1 (centres undefined) | 31.9% | 17.1 | 14.4% | 12.4 | -1.1 | 6.65%
23 | CC(=O)OCC1OC(Nc2[nH]c(=O)n(C)c(=O)c2C=O)C(OC(C)=O)C(OC(C)=O)C1OC(C)=O (centres undefined) | 2.5% | 9.4 | 6.7% | 9.15 | -0.4 | 3.95%
24 | Cc1cccc(C2=N/C(=C\c3ccc4c(c3)OC(O)O4)C(=O)O2)c1 (centres undefined) | -1.9% | 6.55 | 4.95% | 3.55 | 7.05 | -16.4%
25 | Clc1ccc2ccccc2n1 | 15.1% | -1.65 | -6.4% | -23.1 | 9.8 | -8.15%
26 | O/N=C1/CCCc2nonc21 | -18.6% | -3.15 | -0.3% | 4.35 | -8.2 | -6.5%
27 | CO/C(=N\N=C\c1ccccc1F)c1ccncc1 | -25.9% | -64.8 | -70.8% | 1.7 | -28.6 | -60.6%
28 | O=C(c1ccccc1)C(C(c1ccc(Cl)cc1)N1CCOCC1)N1CCOCC1 (centres undefined) | 5.15% | 2.75 | 16.8% | 19.9 | 10.7 | 7.65%
29 | CSc1nnc(N(C(C)C)C(C)C)c2nc[nH]c12 | 9.65% | 11.8 | 16.1% | 47.5 | 14.7 | 4.2%
30 | COc1ccc(C2(C)OCCC(C)O2)cc1 (centres undefined) | -0.25% | -18.1 | 0.1% | -24.1 | -5.2 | 10.6%
31 | Cc1c(C(=O)CC(=O)C(=O)Nc2cccc(C(F)(F)F)c2)[n+](=O)c2ccccc2n1[O-] | 45.8% | 43.1 | 28.6% | 14.2 | 38.4 | 31.6%
32 | CC(C)CC(=O)OC1=C(OC(=O)CC(C)C)C(=O)C(OC(=O)CC(C)C)=C(OC(=O)CC(C)C)C1=O | 36.9% | 15.3 | 39.3% | 29.6 | 7.9 | 25.3%
33 | CC(C(=O)O)C(=O)NNc1ccccc1 (centres undefined) | 7.8% | -17.9 | -6.7% | 8.4 | -2.1 | -16.4%
34 | COC1/C=C\OC2(C)Oc3c(C)c(O)c4c(O)c(c(CN(C)C)c(O)c4c3C2=O)NC(=O)/C(C)=C\C=C/C(C)C(O)C(C)C(O)C(C)C(OC(C)=O)C1C (centres undefined) | 50.5% | -3.1 | -16.7% | 28.2 | -29.9 | -6.45%
35 | Nc1ccc(-c2cc[cH-]c2)cc1.[Fe+2].c1cc[cH-]c1 | 8.2% | 10.3 | 10.8% | 12.2 | 21.4 | 22.6%
36 | O=NN(CCCl)C(=O)NC1c2cc(Cl)ccc2-c2c(Cl)cc(Cl)cc21 (centres undefined) | 84.3% (active) | 59.3 | 73.7% (active) | 48.5 | 22.8 | 86.5% (active)
37 | O=P(c1ccccc1)(c1ccccc1)c1ccccc1OCCOCCOc1ccccc1P(=O)(c1ccccc1)c1ccccc1 | -7.2% | -3.75 | 5.9% | -16.8 | 0.35 | 13.9%
38 | COc1nc(NC2OCC(O)C(O)C2O)c(Br)c(=O)n1C (centres undefined) | 4.9% | -10.4 | 14.2% | 11.8 | 17.5 | 13%
39 | Cc1cc(S(N)(=O)=O)c(SCc2nc(N)nc(N(C)C)n2)cc1Cl | -30.8% | -22.3 | -20.3% | 9.05 | -37.4 | 7.8%
